In PubChem BioAssay (NCATS) one finds Potency data, which are given here for 40 compounds.

Each structure is given as a SMILES string. Records with an inconclusive call do not appear. Entries that show only a call come without a potency. Activity calls are given as the source filed them. Calls come from the whole dose curve; as a rule, active = well fitted inhibition curve with a large enough effect; inconclusive = small, poorly fitted or top-dose-only effect; inactive = flat fitted curve, though single readings scatter.
Potency is the fitted concentration of half-maximal effect.

The test is described as follows: qHTS for Inhibitors of Plasmodium falciparum (HB3) proliferation (AID 504318). Note: nearly all actives have a fitted effect of over 60% in size. The settings on record: P. falciparum HB3 in erythrocytes, SYBR Green DNA, 72 h; series mostly up to 7.21 µM. The source says:
Plasmodium falciparum is a virulent malarial parasite that kills 1-2 million people worldwide each year. Malaria not only inflicts tremendous suffering and morbidity on the human population, but has dramatically influenced the course of civilization with profound sociological and economic implications (Shah, S. 2010). Transmitted by mosquitoes, the sporozoite form of the parasite enters the blood stream to infect hepatocytes, where they become merozoites that infect red blood cells (erythrocytes). Within erythrocytes, merozoites begin a […] cycle of growth and division, after which the parasite is released to infect new red blood cells. Gametocytes, which form within erythrocytes as well, circulate in the bloodstream and are ingested by the mosquito, thereby completing the life cycle (see CDC website). To profile malarial lines for differential chemical responses and to identify inhibitors of malarial growth, an assay that measures P. falciparum growth and replication within erythrocytes was employed. This assay uses a DNA binding fluorescent dye (SYBR Green) to detect parasite DNA following cell lysis. Because mature erythrocytes lack DNA, only Plasmodium-derived DNA is detected. The P. falciparum line cp250, derived from a malarial isolate from Cambodia, (Mu, J., et al. 2010) was added to the panel of lines, Dd2, HB3, 7G8 and GB4 in this study. Laboratory of Assay Development and Screening Technology [ADST] and NIH Chemical Genomics Center [NCGC] Boston University, Chemistry Department, Center for Chemical Methodology and Library Development [CMLD-BU] NIH National Institute of Allergy and Infectious Diseases [NIAID]
ADST Assay Protocol Summary: The 1536-well SYBR Green viability assay was based on the method of Bennett et al (2004) and described previously in 1536-well format (Yuan J., et al. 2009). For screening 3 ul culture medium was dispensed into 1536 well black clear bottom plates (Aurora Biotechnologies) using a Multidrop Combi (Thermo Fisher Scientific Inc.), 23 nL compounds in DMSO were added by a pin transfer (Cleveland, P.H. and Koutz, P.J, 2005) using a pin tool-based delivery system (Kalypsys), and 5 ul of erythrocytes infected with P. falciparum one of five lines (cp250, Dd2, HB3, 7G8 or GB4, 0.3% parasitemia, 2.5% hematocrit final concentration) were added. The plates were incubated at 37C in a humidified incubator in 5% CO2 for 72 h, and 2 ul lysis buffer (20 mM Tris HCl, 10 mM EDTA, 0.16% saponin, 1.6% triton X, 10X SYBR Green I (supplied as 10,000X final concentration by Invitrogen) was added to each well. The plates were mixed for 25 sec with gentle shaking and incubated overnight at room temperature in the dark. The following morning, fluorescence intensity at 485(14) nm excitation and 535(25) nm emission wavelengths was measured on an EnVision (Perkin Elmer) plate reader. Plate reads were normalized relative to the control inhibitor (0.29 uM artemisinin) and vehicle (DMSO) wells present on each plate and then corrected by an algorithm using vehicle-only control plates at the beginning and end of the compound plate stack. References Shah, S. (2010). The Fever: how malaria has ruled humankind for 500,000 years. New York, Sarah Crichton Books. CDC web site, http://www.cdc.gov/malaria/about/biology/index.html Mu, J., Myers, R.A., Jiang, H., Liu, S., Ricklefs, S., Waisberg, M., Chotivanich, K., Wilairatana, P., Krudsood, S., White, N.J., et Plasmodium falciparum genome-wide scans for positive selection, recombination hot spots and resistance to antimalarial drugs Nature Genetics 2010, 42, pp 268-271 Bennett TN, Paguio, M., Gligorijevic, B., Seudieu, C., Kosar, A. D., Davidson, E., and Roepe, P. D. Novel, rapid, and inexpensive cell-based quantification of antimalarial drug efficacy Antimicrobial Agents Chemother. 2004, 48(5): pp 1807-10 Yuan J, Johnson RL, Huang RL, Wichterman J, Jiang HY, Hayton K, Fidock DA, Wellems TE, Inglese J, Austin CP, Su XZ. […]
In the case of `COC(=O)[C@@H](NC(=O)O[C@@H]1C(=O)c2cc(Br)ccc2O[C@H]1c1cccc(OC)c1)C(C)C`, the Potency entry was “inactive”.

Take `CCOC(=O)CN1C(=O)N(CC)C(C)=C(C(=O)OC)C1c1ccccc1` (stereo not given): the Potency result is “inactive”.

On to `COc1ccc2ccccc2c1-c1c(OC)ccc2ccccc12`, for which the Potency entry was “inactive”.

With `Cn1c(-c2ccccc2)c(O)c(=O)c2ccccc21`, the Potency entry is “inactive”.

`COC1=CC2C(=O)C(C(c3ccccc3)C2C)C1(C)O` (stereo not given): the Potency entry is “inactive”.

As to `CCN1C(=O)[C@@H]2[C@H]3[C@H](O)[C@H](O)CC(=NOC[C@@H](O)[C@H]4O[C@@H]5OC(C)(C)O[C@H]5[C@@H]4O)[C@@H]3CC[C@H]2C1=O`, the Potency result was “inactive”.

With `COC(=O)[C@H](COC(C)(C)C)NC(=O)O[C@@H]1C(=O)c2ccc(OC)cc2O[C@H]1c1cccc(C(F)(F)F)c1`, the Potency entry was “inactive”.

`CN1c2ccccc2[C@@]2(O)C(=O)[C@@]1(C)[C@@H]1CCC=C[C@H]12`: the Potency result is “inactive”.

With `COC(=O)[C@H]1O[C@@H](c2cc(OC)c(C)c(OC)c2OCc2ccccc2)[C@H](C)[C@H]2O[C@@]12C`, the Potency entry was “inactive”.

Regarding `CCOC(=O)C1=CN(CCC=C(C)C)C(=O)N(C(C)=O)C1c1ccccc1` (stereo not given), the Potency entry is “inactive”.

As for `COC(=O)C1=C(C(=O)OC)[C@@H]2N(C)c3ccccc3[C@@]23C[C@@H](C(=O)OC)N(C(=O)c2cc(C)oc2C)C3=N1`, the Potency entry was “inactive”.

Consider `CC1(OC(=O)c2ccc(Cl)nc2)C(=O)C=C2C=C3CCCN3C=C2C1=O` (stereo not given), for which the Potency result was “inactive”.

For `COC(=O)C(C(=O)OC)c1ccccc1[N+](=O)[O-]`, the Potency entry was “inactive”.

For `COc1ccc([C@]23Cc4ccccc4[C@H](O2)C2=C(O3)C(=O)c3ccccc3C2=O)cc1`, the Potency was 1510 nM (active).

On to `CCN1C(=NCCc2ccccn2)NC(c2cccs2)C(C(=O)OC)=C1C` (stereo not given), for which the Potency result was “inactive”.

As to `COC1=C[C@H](C(=O)NCc2ccc(OC)cc2)C(C)C(c2ccccc2)CC1=O` (stereo not given in full), the Potency entry is “inactive”.

`COC(=O)C1=NOC2(C=C(Br)C(OC)=C(Br)C2=O)C1` (stereo not given): the Potency entry was “inactive”.

On to `COC(=O)C1=C[C@@H]([C@@H](C)[C@H](OC)c2ccccc2Br)[C@@H]2OCCC[C@H]12`, for which the Potency result is “inactive”.

Turning to `CC1(OC(=O)c2ccc(Cl)nc2)C(=O)C=C2C=C(c3ccsc3)OC=C2C1=O` (stereo not given), the Potency result is “inactive”.

`CCOC(=O)N1C2=NC(C(=O)OC)=C(C(=O)OC)[C@@H]3Nc4ccccc4[C@]23C[C@H]1C(=O)OC`: the Potency result was “inactive”.

With `CCN1C(=NCCc2ccc(Br)cc2)NC(c2ccccc2)C(C(=O)OC)=C1C` (stereo not given), the Potency result is “inactive”.

For the compound `C=CCOC(=O)N[C@H](c1cccc(C(F)(F)F)c1)C(C(C)=O)C(C)=O`, the Potency result was “inactive”.

Take `O=C1[C@H]2[C@@H]3[C@@H](O)[C@H](O)CC(=NOCc4ccccc4)[C@@H]3CC[C@H]2C(=O)N1C[C@@H]1CCCO1`: the Potency result is “inactive”.

`Cc1cc2c(nc1C)CCCCN2C[C@H](C)ON=C[C@@H](C)[C@H](OCc1ccccc1)C(C)C`: the Potency result is “inactive”.

Regarding `COc1ccc(COC(=O)NN=C2C[C@@H](O)[C@@H](O)[C@@H]3[C@H]4C(=O)N(c5cccc(Oc6ccccc6)c5)C(=O)[C@@H]4CC[C@H]23)cc1`, the Potency entry was “inactive”.

`CCN1C(=NCc2cccc(C(F)(F)F)c2)NC(c2ccccc2)C(C(=O)OC)=C1C` (stereo not given): the Potency entry is “inactive”.

Turning to `O=C1C=C(c2ccccc2)CCC1`, the Potency result is “inactive”.

As to `COC1=C[C@H](C(=O)NCc2ccc(Br)cc2)[C@H](C)[C@@H](c2ccccc2)CC1=O`, the Potency result is “inactive”.

Turning to `COC(=O)N[C@H](CC(C)=O)c1cccs1`, the Potency entry was “inactive”.

Take `Cc1cccc(C)c1Nc1oc(-c2ccccc2)nc1C(C)(C)C`: the Potency result was “inactive”.

As to `C[C@H]1[C@@H]2O[C@H]2CCO[C@H]1c1cccc(Br)c1`, the Potency result is “inactive”.

In the case of `CC1(C)O[C@H]2O[C@H]([C@H](O)CON=C3[C@H]4CCn5c(=O)n(-c6ccccc6)c(=O)n5[C@@H]4[C@H](O)[C@@H]4O[C@H]34)[C@H](O)[C@@H]2O1`, the Potency entry is “inactive”.

Consider `CC1(OC(=O)c2cnc3ccccc3n2)C(=O)C=C2C=C(c3ccc(C#N)cc3)OC=C2C1=O` (stereo not given), for which the Potency entry was “inactive”.

For the compound `CC(C)CON=C1C[C@@H](O)[C@@H](O)[C@@H]2[C@H]3C(=O)N(c4ccc(F)cc4F)C(=O)[C@@H]3CC[C@@H]12`, the Potency result is “inactive”.

Take `COC1=C[C@H](C(=O)NCc2ccccc2)[C@H](C)[C@@H](c2ccccc2)CC1=O`: the Potency result is “inactive”.

Take `COc1ccc(O[C@H]2C=C[C@@H](c3ccccc3)O[C@H]2COC(=O)CCC(C)=NO[C@@H]2O[C@H](COC(C)=O)[C@@H](OC(C)=O)[C@H](OC(C)=O)[C@@H]2OC(C)=O)cc1`: the Potency entry was “inactive”.

`C[C@@H]1CC2=CCCC2[C@]2(O1)C(=O)Nc1cccc(Br)c12` (stereo not given in full): the Potency result was “inactive”.

`COC(=O)C1=C(C)N(Cc2ccccc2)C(=NCc2ccc(OC)cc2)NC1c1ccccc1` (stereo not given): the Potency entry is “inactive”.

On to `COc1cc2c(cc1OC)[C@@H]1O[C@](CCCCN3C(=O)c4ccccc4C3=O)(C2)Oc2c1c(=O)oc1ccccc21`, for which the Potency was 2390 nM (active).

Regarding `COC(=O)CC=C[C@H](C)[C@H](Cc1ccccc1Br)OC`, the Potency entry is “inactive”.
